From the antibiotic and cytotoxicity screens of Wong et al. (2023)
Out of some 39,000 compounds screened, about 3,300 (8.5%) were called active. What follows is part of a selection rich in actives, with near analogues and random picks from the rest.

These molecules were tested on HepG2 (assay: cytotoxicity call (relative viability < 0.9)). Conditions: 10 µM.

Compound	cytotoxicity call
COc1cccc(NC(=O)N(C)C[C@H]2Oc3cc(C#CC4(O)CCCC4)ccc3S(=O)(=O)N([C@@H](C)CO)C[C@@H]2C)c1	inactive
C[C@H](CO)N1C[C@H](C)[C@H](CN(C)Cc2ccc(Cl)c(Cl)c2)Oc2ccc(NC(=O)CCC(F)(F)F)cc2CC1=O	inactive
CO[C@H]1CN(C)C(=O)c2cc(NC(=O)Nc3ccccc3F)ccc2OC[C@@H](C)N(Cc2ccccc2C(=O)O)C[C@H]1C	inactive
O=C([O-])C=CC(=O)[O-].[Fe+2]	inactive
COc1ccc(cc1)S(=O)(=O)N1C[C@]2(C1)CN([C@@H](CO)c1c2c2ccc(cc2n1C)OC)C(=O)c1cccnc1	inactive
C[C@@H]1CCCCO[C@@H](CN(C)Cc2ccc(C(F)(F)F)cc2)[C@@H](C)CN([C@@H](C)CO)C(=O)c2cc(NC(=O)Nc3ccc(F)cc3)ccc2O1	inactive
O=C(Nc1ncc(SCCN2CCCC2)s1)[C@]1(c2ccc(S(=O)(=O)C3CC3)cc2)C[C@H]1C1CCCCC1	active
C[C@@H]1CN([C@@H](C)CO)C(=O)CCCn2cc(nn2)CO[C@H]1CN(C)S(=O)(=O)c1cccc(C#N)c1	inactive
C[C@@H]1CN([C@H](C)CO)C(=O)c2cc(NS(=O)(=O)c3cn(C)cn3)ccc2O[C@H]1CN(C)C(=O)NC1CCCCC1	inactive
COc1ccc(S(=O)(=O)Nc2ccc3c(c2)C(=O)N([C@@H](C)CO)C[C@H](C)[C@@H](CN(C)Cc2ccc(Cl)c(Cl)c2)O3)cc1	inactive
O=C(/C=C/c1ccc(O)c(O)c1)O[C@H]1[C@H](O)[C@@H](O)[C@H](OCCc2ccc(O)c(O)c2)O[C@@H]1CO	inactive
CC[C@H](C#CCN1CCOCC1)OC(C)=O	inactive
C[C@H](CO)N1C[C@H](C)[C@H](CN(C)S(=O)(=O)c2ccc(F)cc2)Oc2ncc(C#CC(C)(C)O)cc2C1=O	inactive
Cc1noc(C)c1NC(=O)N(C)C[C@H]1OCCCC[C@@H](C)Oc2ccc(NS(=O)(=O)c3ccc(F)cc3)cc2C(=O)N([C@@H](C)CO)C[C@H]1C	inactive
C[C@@H]1CCCCO[C@@H](CN(C)C(=O)C2CCCCC2)[C@H](C)CN([C@H](C)CO)C(=O)c2cc(NS(=O)(=O)c3cccs3)ccc2O1	inactive
C[C@H](CO)N1C[C@H](C)[C@H](CN(C)C(=O)NC2CCCCC2)OCCCC[C@H](C)Oc2ccc(NC(=O)Cc3ccccc3)cc2C1=O	inactive
O=C1CO[C@H]2CN(S(=O)(=O)c3ccccc3)C[C@@H]2N1	inactive
COc1ccc(CN(C)C[C@@H]2OCCCC[C@H](C)Oc3ccc(NS(=O)(=O)c4ccc(OC)cc4)cc3C(=O)N([C@@H](C)CO)C[C@@H]2C)cc1	active
C[C@H]1CN([C@@H](C)CO)C(=O)c2cc(NC(=O)Nc3cccc4ccccc34)ccc2O[C@@H]1CN(C)Cc1ccc(Oc2ccccc2)cc1	active
COc1cccc(NC(=O)N(C)C[C@@H]2Oc3ncc(C#Cc4ccncc4)cc3C(=O)N([C@H](C)CO)C[C@H]2C)c1	active
CC(C)NC(=O)N(C)C[C@@H]1OCCCC[C@H](C)Oc2ccc(NC(=O)Nc3ccc(F)cc3)cc2C(=O)N([C@@H](C)CO)C[C@H]1C	inactive
C[C@@H]1CN([C@@H](C)CO)C(=O)c2cc(NS(=O)(=O)c3ccc(Cl)cc3)ccc2O[C@@H](C)CCCCO[C@@H]1CN(C)Cc1ccncc1	inactive
Cc1ccc(S(=O)(=O)N(C)C[C@@H]2Oc3ccc(NS(=O)(=O)c4c(C)noc4C)cc3C(=O)N([C@H](C)CO)C[C@@H]2C)cc1	inactive
C[C@@H]1CN([C@@H](C)CO)C(=O)c2cc(NC(=O)Nc3ccccc3)ccc2O[C@@H](C)CCCCO[C@@H]1CN(C)Cc1ccccc1	inactive
COc1ccc(NC(=O)Nc2ccc3c(c2)CC(=O)N([C@H](C)CO)C[C@@H](C)[C@@H](CN(C)CC2CCCCC2)O3)cc1	active
CCS(=O)(=O)N1CC[C@]2(CC1)CN([C@@H](CO)c1c2c2ccc(cc2n1C)OC)C(=O)c1cccc(c1)F	inactive

Compound	cytotoxicity call
O=C(C[C@H]1C[C@H]2c3cc(NC(=O)c4ccc5c(c4)OCO5)ccc3O[C@H]2[C@@H](CO)O1)NCc1cccnc1	inactive
Cc1cc(C(=O)Nc2cccc3c2O[C@@H](CN(C)Cc2ccncc2)[C@H](C)CN([C@H](C)CO)C3=O)n(C)n1	inactive
CCN(CC)c1ccc(N2CC=C[C@@]34O[C@@H]5/C=C\CCCOC(=O)[C@@H]5[C@H]3C(=O)N([C@@H](C)CO)[C@@H]4C2=O)cc1	inactive
Cl.Cl.OCCOCCN1CCN(C(c2ccccc2)c2ccc(Cl)cc2)CC1 (configuration not stated)	inactive
C[C@H](CO)N1C[C@H](C)[C@H](CN(C)C(=O)Nc2ccc3c(c2)OCO3)OCCCC[C@H](C)Oc2ccc(NC(=O)c3ccncc3)cc2C1=O	inactive
COc1ccc(CNC(=O)C[C@H]2CC[C@H]3[C@@H](COc4ccc(NC(=O)C5CC5)cc4C(=O)N3C)O2)cc1	inactive
C[C@H]1CN([C@@H](C)CO)S(=O)(=O)c2ccc(C#CC3(O)CCCC3)cc2O[C@H]1CN(C)C(=O)Nc1ccc(F)cc1	inactive
C[N+](C)(C)CCCCNC(=O)[C@@H]1C[C@@H]2C(=O)N3CCC[C@H]3C(=O)N2[C@@H]1c1cccc(OCCO)c1	inactive
O=C(O)CCCCCCC(=O)Nc1ccc([C@H]2O[C@@H](CSc3nc(-c4ccccc4)c(-c4ccccc4)o3)C[C@H](c3ccc([N+](=O)[O-])cc3)O2)cc1	inactive
N#CCCn1c(CC(N)=O)nc2ccccc21	inactive
O=c1[nH]c(=O)c2cc(Br)ccc2[nH]1	active
C[C@H](CO)N1C[C@H](C)[C@H](CN(C)C(=O)CN(C)C)Oc2cc(-c3cncnc3)ccc2S1(=O)=O	inactive
Cc1noc(C)c1NC(=O)Nc1cccc2c1O[C@H](CN(C)S(=O)(=O)c1cn(C)cn1)[C@@H](C)CN([C@H](C)CO)C2=O	inactive
COc1ccc(S(=O)(=O)N(C)C[C@@H]2OCCCC[C@H](C)Oc3ccc(NC(=O)C4CCCCC4)cc3C(=O)N([C@H](C)CO)C[C@H]2C)cc1	inactive
Cc1c(N)nc([C@H](CC(N)=O)NC[C@H](N)C(N)=O)nc1C(=O)N[C@H](C(=O)N[C@H](C)[C@@H](O)[C@H](C)C(=O)N[C@H](C(=O)NCCc1nc(-c2nc(C(=O)NCCCNCCCCN)cs2)cs1)[C@@H](C)O)[C@@H](O[C@@H]1O[C@@H](CO)[C@@H](O)[C@H](O)[C@@H]1O[C@@H]1O[C@H](CO)[C@@H](O)[C@H](OC(N)=O)[C@@H]1O)c1c[nH]cn1	inactive
C[C@@H]1CN([C@@H](C)CO)C(=O)c2cc(NC(=O)Nc3ccc(F)cc3)ccc2O[C@@H]1CN(C)Cc1ccc(C(=O)Nc2ccccc2N)cc1	inactive
C[C@@H]1CCCCO[C@H](CN(C)Cc2ccc(C(F)(F)F)cc2)[C@@H](C)CN([C@@H](C)CO)C(=O)c2cc(NC(=O)NC3CCCCC3)ccc2O1	active
C[C@@H]1CN([C@@H](C)CO)C(=O)c2cc(NC(=O)CCC(F)(F)F)ccc2O[C@@H](C)CCCCO[C@@H]1CN(C)CC1CCCCC1	inactive
C[C@H]1CN([C@@H](C)CO)C(=O)c2cc(NC(=O)Cc3cn(C)c4ccccc34)ccc2O[C@@H]1CN(C)Cc1ccc(C(=O)Nc2ccccc2N)cc1	inactive
O=C(C[C@H]1CC[C@H](NC(=O)CN2CCOCC2)[C@@H](CO)O1)NCCc1ccncc1	inactive
COc1ccc(CN(C)C[C@H]2Oc3ccc(NC(=O)Cn4cnnn4)cc3CC(=O)N([C@H](C)CO)C[C@H]2C)cc1	inactive
C[C@@H]1CN([C@@H](C)CO)C(=O)Cc2cc(NC(=O)CCC(F)(F)F)ccc2O[C@@H]1CN(C)S(=O)(=O)c1ccccc1	active
Cc1noc(C)c1NC(=O)N(C)C[C@@H]1Oc2ccc(NC(=O)Cn3cnnn3)cc2C(=O)N([C@@H](C)CO)C[C@H]1C	inactive
COc1ccc(S(=O)(=O)N2C[C@@H](O)COC[C@@H]3O[C@@H](CC(=O)NCc4ccc(Cl)c(Cl)c4)CC[C@H]32)cc1	active
O=C(CCCCCNC(=O)OCc1ccc(CO[C@H]2C[C@@H](c3ccc(C(F)(F)F)cc3)C=C(C(=O)N3CCN(Cc4ccc5c(c4)OCO5)CC3)O2)cc1)NO	inactive
C[C@@H]1CN([C@@H](C)CO)C(=O)c2cccc(NC(=O)Nc3ccc(C(F)(F)F)cc3)c2O[C@@H]1CN(C)C(=O)Nc1cccc2ccccc12	active

Compound	cytotoxicity call
Cc1noc(C)c1NC(=O)Nc1ccc2c(c1)C(=O)N([C@H](C)CO)C[C@H](C)[C@H](CN(C)Cc1ccc(Cl)c(Cl)c1)O2	inactive
Cc1ccc(S(=O)(=O)Nc2ccc3c(c2)C(=O)N([C@H](C)CO)C[C@@H](C)[C@H](CN(C)C(=O)Cc2ccccc2)OCCCC[C@@H](C)O3)cc1	inactive
C[C@@H]1CN([C@H](C)CO)C(=O)c2cc(NC(=O)Cn3cnnn3)ccc2O[C@@H]1CN(C)S(=O)(=O)c1cccs1	inactive
C[C@H](CO)N1C[C@H](C)[C@@H](CN(C)C(=O)NC2CCCCC2)Oc2c(NC(=O)c3cnccn3)cccc2C1=O	inactive
CCCCc1oc2ccccc2c1C(=O)c1cc(I)c(OCCN(CC)CC)c(I)c1	active
CCN(CC)CCCC(C)Nc1ccnc2cc(Cl)ccc12.O=P(O)(O)O.O=P(O)(O)O (configuration not stated)	active
CC(C)NC(=O)Nc1ccc2c(c1)C(=O)N([C@H](C)CO)C[C@H](C)[C@@H](CN(C)Cc1ccc(Cl)c(Cl)c1)OCCCC[C@H](C)O2	inactive
C[C@@H]1CN([C@H](C)CO)C(=O)Cc2cc(NC(=O)Nc3ccc(C(F)(F)F)cc3)ccc2O[C@@H]1CN(C)Cc1ccc2c(c1)OCO2	active
Nc1nc(=O)c2[nH]c(=O)c(=O)[nH]c2[nH]1	inactive
COc1cc2c(cc1OC)CN(CCc1ccc(NC(=O)c3cc(OC)c(OC)cc3NC(=O)c3cnc4ccccc4c3)cc1)CC2	active
Cc1cccc(S(=O)(=O)N2C[C@@H](O)COC[C@H]3O[C@H](CC(=O)NCc4ccc(Cl)c(Cl)c4)CC[C@@H]32)c1	inactive
C[C@@H]1CCCCO[C@H](CN(C)Cc2ccc(Cl)c(Cl)c2)[C@@H](C)CN([C@@H](C)CO)C(=O)c2cc(NC(=O)CCC(F)(F)F)ccc2O1	inactive
CN1CCN(CCO)C(=O)C12CCN([C@H]1CCOC1)CC2	inactive
COc1cc(OC)nc(N=CNO)n1	inactive
COc1ccc(NC(=O)Nc2ccc3c(c2)C(=O)N([C@@H](C)CO)C[C@H](C)[C@H](CN(C)Cc2ccc(C(=O)O)cc2)OCCCC[C@H](C)O3)cc1	inactive
O=C(Nc1ccc([N+](=O)[O-])cc1Cl)c1cc(Cl)ccc1O	active
CCCN(C)C[C@@H]1OCCCC[C@@H](C)Oc2ccc(NS(=O)(=O)c3ccc(Cl)cc3)cc2C(=O)N([C@H](C)CO)C[C@@H]1C	inactive
COCC(=O)Nc1ccc2c(c1)C(=O)N(C)C[C@H](OC)[C@@H](C)CN(C(=O)c1ccccc1F)[C@H](C)CO2	inactive
COc1cc2c(cc1OC)CN(C(=O)[C@H]1[C@@H]3C(=O)O[C@@H](c4ccccc4)[C@@H](c4ccccc4)N3[C@@H](c3ccc(OCCO)cc3)[C@]13C(=O)Nc1ccc(C#CC4(O)CCCCCC4)cc13)CC2	inactive
C[C@@H]1CN([C@H](C)CO)S(=O)(=O)c2ccc(C#Cc3ccc(F)cc3)cc2O[C@@H]1CN(C)CC1CC1	inactive
COc1ccc(S(=O)(=O)N(C)C[C@H]2Oc3ccc(NC(=O)Cc4ccccc4)cc3C(=O)N([C@H](C)CO)C[C@@H]2C)cc1	inactive
O=C(c1cn(Cc2cncn2Cc2ccc(Br)cc2)cc1-c1cccc2ccccc12)N1CCOCC1	active
CC(C)CC#Cc1ccc2c(c1)O[C@H](CN(C)C(=O)C1CCOCC1)[C@@H](C)CN([C@@H](C)CO)S2(=O)=O	inactive
C[C@@H]1CN([C@H](C)CO)C(=O)c2cc(NC(=O)Nc3ccc4c(c3)OCO4)ccc2O[C@@H]1CN(C)Cc1ccc(Cl)c(Cl)c1	inactive
O=C(N[C@H]1C=C[C@@H](CC(=O)N2CCOCC2)O[C@@H]1CO)c1ccccn1	inactive
